# CBX7 inh: CBX7 inhibition, primary AlphaScreen; normalised signal (fraction of DMSO) (concentration not given with the values); AlphaScreen His6-CBX7 / biotin-H3K27me3 peptide binding; stronger effect = lower value; hit rate 1.1% among 66,000; in the data active means normalised signal below about 0.5
# Target sequence (O95931 whole entry, looked up): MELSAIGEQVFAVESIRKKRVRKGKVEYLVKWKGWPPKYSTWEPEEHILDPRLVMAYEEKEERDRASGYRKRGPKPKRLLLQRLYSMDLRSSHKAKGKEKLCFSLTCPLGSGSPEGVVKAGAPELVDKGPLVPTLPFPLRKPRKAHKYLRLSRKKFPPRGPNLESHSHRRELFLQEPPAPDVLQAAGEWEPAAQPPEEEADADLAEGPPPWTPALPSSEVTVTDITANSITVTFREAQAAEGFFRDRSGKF
# Active calls of the source: *; ! = not confirmed by another sample. Many of the other results were omitted from the sample, so hits are more common in it than they were.
SMILES,CBX7 inh
COc1ccc(-c2nc(-c3ccccc3)c(-c3ccccc3)[nH]2)c(OC)c1,0.37*
Cc1cc(OCC(=O)Nc2ccc(-c3nc4ncccc4o3)cc2)cc(C)c1Cl,0.87
Cc1ccccc1-c1nc(CS(=O)(=O)CC(=O)N2CCCCC2)c(C)o1,0.993
COc1ccccc1NC(=O)CCC(=O)Nc1ccc2nc(N3CCOCC3)cc(C)c2c1,1.04
Cc1ccccc1OCc1nc(C#N)c(N2CCOCC2)o1,0.856
COc1ccc(Nc2nc(-c3ccccc3F)nc3ccccc23)c(OC)c1,1.42
CC(C)(C)c1ccc2c(c1)N(CC(=O)NCCN1CCN(Cc3ccccc3)CC1)C(=O)CO2,0.977
Cc1c(C(=O)Nc2nc3ccccc3s2)sc2ncn(Cc3ccccc3F)c(=O)c12,0.955
Cc1cccc(CN2CCN(CC(=O)NCC3COc4ccccc4O3)C2=O)c1 (stereo unspecified),1.04
CCN(CC)CCCNC(=O)c1cnc(Nc2ccccc2OC)c2ccccc12,1.04
CC1(C)Cc2nc3sc4c(NCCCO)ncnc4c3cc2CO1,0.951
COc1ccc(C(=O)Nc2nc(-c3ccccc3)cs2)cc1OC,0.834
CCOC(=O)c1sc2ncn(CC)c(=O)c2c1C,1.14
CCCn1cnc2cc(NCc3ccc(C)cc3)ccc21,0.463*
Cc1cccc(NC(=O)CSc2nnc(CNC(=O)c3c(F)cccc3Cl)o2)c1,1.08
Brc1cccc(-c2nc(-c3ccccc3)c(-c3ccc(Oc4ccccc4)cc3)[nH]2)c1,0.789
O=C1c2cccnc2C(Nc2ccc(F)c(Cl)c2)N1Cc1ccc(F)cc1 (stereo unspecified),0.807
Cc1nn(CC(=O)NCCc2c(C)[nH]c3ccc(OCc4ccccc4)cc23)c(C)c1Cl,0.484*
COc1ccc(OC)c(NC(=O)c2c(NCc3cccc(OC)c3OC)sc3c2CCC(C)C3)c1 (stereo unspecified),0.555
CCCCOc1cccc(-c2nc3c(C(=O)OC)c[nH]n3c2NC2CCCC2)c1,0.197*
O=C1c2ccccc2C(=O)N1CC(O)COCc1ccccc1 (stereo unspecified),1.01
Cc1ccc(-c2nc3ncccn3c2NC2CCCCC2)cc1,0.975
Clc1ccc(Oc2nc3ccccc3n3cnnc23)cc1,0.934
CCCC1CCC(c2nc(-c3ccc(OC(F)F)cc3)no2)CC1 (stereo unspecified),1.25
CCCc1cc(-c2[nH]ncc2-c2ccc3c(c2)OCCO3)c(O)cc1OC,0.292*
SMILES,CBX7 inh
O=c1[nH]c2ccccc2nc1Cc1ccc(Cl)cc1Cl,0.942
Cc1ccc2nsnc2c1NC(=O)c1cc(Cl)ccc1Cl,1.04
CCOc1ccccc1NC(=O)CSc1nccn1-c1cccc(OC)c1,0.481*
CSCC[C@@H](C(=O)Nc1ccc2c(c1)OCO2)N1Cc2ccccc2C1=O,0.618
COc1cc(OC)c(NC(=O)Cc2cn(C)c3ccccc23)cc1Cl,0.776
Cc1ccccc1-c1noc(-c2cc(-c3ccncc3)nc3ccccc23)n1,0.746
CCOc1ccc(CNc2ccc3c(c2)ncn3-c2ccc(OC)cc2)cc1,0.748
CCOc1ccc(C2NCCc3c2[nH]c2ccccc32)cc1 (stereo unspecified),0.72
CCOc1ccccc1NC(=O)CSc1nccn1-c1cc(C)cc(C)c1,0.63
Cc1nnc(NC(=O)CSc2nnc(CNC(=O)COc3ccc(Cl)cc3)o2)s1,0.847
O=C(CSc1nnnn1-c1ccccc1)Nc1ncccn1,0.134*
Cc1ccc(NC(=O)[C@H](Cc2ccccc2)N2Cc3ccccc3C2=O)cc1F,0.678
COC(=O)c1ccc(OCC(O)Cn2cnc3cc(C)c(C)cc32)cc1 (stereo unspecified),0.869
CC(=O)Nc1ccc(C(=O)CSc2n[nH]c(-c3ccncc3)n2)cc1,0.661
COc1ccc(OC)c(NC(=O)c2c(NCc3cccnc3)sc3c2CCCC3)c1,0.6
CCOC(=O)N1CCC(Nc2c(N3CCN(c4cccc(C)c4C)CC3)c(=O)c2=O)CC1,1.08
CC(C)(C)c1ccc2c(c1)N(CC(=O)NCc1ccc3c(c1)OCO3)C(=O)CO2,1.13
CC(C)Cc1ccc(-c2csc(Nc3ccc(F)cc3)n2)cc1,0.795
c1ccc(-c2csc(Nc3ccc4c(c3)OCO4)n2)cc1,0.37*!
Clc1ccc(-c2nc(-c3ccccc3)c(-c3ccccc3)[nH]2)cc1Cl,0.919
CCc1cc(-c2n[nH]c(C)c2-c2ccc3c(c2)OCCO3)c(O)cc1O,0.685
CCOc1ccc(Nc2cc(C(=O)NC3CCCCCC3)c3ccccc3n2)cc1,1.03
CCc1cccc(Nc2c3c(nc4ccccc24)CCC3)c1,0.953
O=C1c2ccccc2C(=O)N1c1cccc(-c2csc(Nc3ccc4c(c3)OCO4)n2)c1,1.64
CCOC(=O)c1c(NC(=O)C(C)Oc2ccc(F)cc2)sc2c1CCCC2 (stereo unspecified),1.02
SMILES,CBX7 inh
Cc1n[nH]c(C)c1CCCCOc1ccc(C(C)(C)C)cc1,0.815
COc1ccc(-c2nc(-c3ccccc3)c(-c3cccs3)[nH]2)cc1,0.816
C=CCN1C(=O)N(c2ccccc2)C(=O)C1CC(=O)Nc1ccc(Cl)cc1 (stereo unspecified),1.01
COc1ccc(-c2csc(Nc3ccc4c(c3)OCO4)n2)cc1F,0.476*!
C=CCc1ccccc1OCC(O)CN1CCN(c2ccc(C)cc2)CC1 (stereo unspecified),0.251*
COc1ccc(CN2C(=O)c3cccnc3C2Nc2cc(Cl)ccc2C)cc1 (stereo unspecified),0.913
Cc1ccc(C)c(NCC(O)Cn2c3ccccc3c3ccccc32)c1 (stereo unspecified),0.681
COc1ccc(C(=O)NCCc2c(C)[nH]c3ccc(OCc4ccccc4)cc23)cc1OC,0.521
CC(NC(=O)C1CCC(=O)N1Cc1ccc(F)cc1)c1ccccc1 (stereo unspecified),0.989
CCCc1ccc(-c2nc(C3CCC(C4CCC(CCC)CC4)CC3)no2)cc1 (stereo unspecified),0.936
COc1cccc(NC2c3ccccc3C(=O)N2Cc2ccccc2)c1 (stereo unspecified),0.908
COc1ccc2c(c1)c(CC(=O)NC1CC1)c(C)n2C(=O)c1ccc(Cl)cc1,0.894
COc1cc(C(=O)NCc2nnc(SCC(=O)Nc3ccc(Cl)cc3)o2)cc(OC)c1OC,0.945
CCn1c(C(=O)O)c(CC(=O)Nc2ccc(F)c(Cl)c2)c2ccccc21,1.05
O=C(CSc1nnc(-c2cccnc2)o1)Nc1ccc(Cl)c(Cl)c1,0.469*
Oc1cccc2ccc(Oc3cccc4cccnc34)nc12,1.02
COC(=O)c1c[nH]n2c(NC3CCCC3)c(-c3cccc(OC)c3)nc12,0.383*
Cc1nc2c(-c3ccccc3)c(C)nn2c(C)c1CCC(=O)Nc1ccc(F)c(Cl)c1,0.848
N#Cc1nc(COc2ccc(F)cc2)oc1N1CCCCC1,0.418*
Cc1ccc(-c2nc(C(=O)NC(C)CCc3ccccc3)c(C)o2)cc1 (stereo unspecified),1.01
CCOc1ccc(Nc2nc(-c3c(C)nc4cc(C)ccn34)cs2)cc1,0.644
O=C(Nc1ccc2c(c1)OCO2)[C@H](CSCc1ccccc1)N1Cc2ccccc2C1=O,0.706
COc1ccccc1-c1csc(NC(=O)c2ccc(S(=O)(=O)N(C)c3ccccc3)cc2)n1,0.967
